Compounds without any hit were thinned out: in the full panel of roughly 79,000, 15% have a hit. A number with no mark means an inactive call. Calls of active or inactive are those of the source. No stated cut-off is given here; in the data, active means growth inhibition above about 70%; inactive means the rest.
Legend:
[1] = NCI Yeast Anticancer Drug Screen. Data for the rad52 strain (AID 147);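 further: 0% = growth of vehicle-treated control cultures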; settings: S. cerevisiae rad52 mutant growth inhibition, stronger effect = higher value
Method in brief: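 Screen used a yeast mutant impaired in DNA repair. After compound exposure, growth was measured. Values reflect inhibition compared with vehicle-treated cells.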

[2] = NCI Yeast Anticancer Drug Screen. Data for the wt1 strain (AID 149);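 further: 0% = growth of vehicle-treated wt1 cultures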; settings: S. cerevisiae wt1 strain (SPY 50644) growth inhibition, stronger effect = higher value
Method in brief: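 Readout: yeast growth inhibition, normalised to vehicle controls, in the wt1 strain exposed to test compounds.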

[3] = NCI Yeast Anticancer Drug Screen. Data for the rad50EPP+ strain (AID 151);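 further: 0% = growth of vehicle-treated control cultures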; settings: S. cerevisiae rad50 mutant strain, stronger effect = higher value
Method in brief: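 Exposing the rad50EPP+ strain to each compound, growth was compared with vehicle-only cultures to give inhibition.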

[4] = NCI Yeast Anticancer Drug Screen. Data for the mgt1 strain (AID 153); settings: S. cerevisiae mgt1 mutant growth inhibition, stronger effect = higher value
Method in brief: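 Genetically defined yeast (mgt1) treated with compound; inhibition of growth expressed against vehicle-treated controls.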

[5] = NCI Yeast Anticancer Drug Screen. Data for the rad50 strain (AID 155);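 further: 0% = growth of vehicle-only cultures of the same strain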; settings: S. cerevisiae rad50 strain growth inhibition, stronger effect = higher value
Method in brief: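 Compounds were tested on a yeast strain with an engineered DNA damage repair alteration; the reported value is growth inhibition normalised to vehicle treatment.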

[6] = NCI Yeast Anticancer Drug Screen. Data for the mec2-1 strain (AID 157); settings: S. cerevisiae mec2-1 strain, stronger effect = higher value
Method in brief: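 Readout is yeast growth inhibition, normalised to vehicle-treated controls, in the mec2-1 strain exposed to compound.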

[7] = NCI Yeast Anticancer Drug Screen. Data for the rad14 strain (AID 159);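 further: 0% = growth of vehicle-treated control cultures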; settings: S. cerevisiae rad14 strain growth inhibition, stronger effect = higher value
Method in brief: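 Compound-treated yeast with a defined DNA-repair lesion; growth inhibition normalised to vehicle-treated cultures.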

[8] = NCI Yeast Anticancer Drug Screen. Data for the sgs1 mgt1 strain (AID 161);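 further: 0% = growth of cultures given vehicle only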; settings: S. cerevisiae sgs1 mgt1 strain, stronger effect = higher value
Method in brief: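 Percent growth inhibition was derived by comparing compound-exposed mutant yeast with vehicle-exposed cultures. The strain carries alterations in DNA damage repair.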

[9] = NCI Yeast Anticancer Drug Screen. Data for the CLN2oe strain (AID 163);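 further: 0% = growth of vehicle-only control cultures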; settings: S. cerevisiae CLN2oe strain, stronger effect = higher value
Method in brief: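 Values reflect how much compound exposure reduced yeast growth, referenced to vehicle-exposed cells. Assay organism is a strain with a defined genetic change affecting cell-cycle control.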

[10] = NCI Yeast Anticancer Drug Screen. Data for the cln2 rad14 strain (AID 165);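 further: 0% = growth equal to vehicle treated cultures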; settings: S. cerevisiae cln2 rad14 strain, stronger effect = higher value
Method in brief: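 Relative to vehicle controls, growth inhibition of compound-treated cln2 rad14 yeast was recorded.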

[11] = NCI Yeast Anticancer Drug Screen. Data for the bub3 strain (AID 167); settings: S. cerevisiae bub3 mutant strain, stronger effect = higher value
Method in brief: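 Growth of a checkpoint-deficient yeast mutant is measured after compound exposure. Values represent inhibition relative to vehicle.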

[12] = NCI Yeast Anticancer Drug Screen. Data for the wt2 strain (AID 169);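 further: 0% = growth of vehicle-treated yeast cultures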; settings: S. cerevisiae wt2 strain growth inhibition, stronger effect = higher value
Method in brief: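 Values express reduction in yeast growth under compound treatment, referenced to vehicle-treated cells.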

[13] = NCI Yeast Anticancer Drug Screen. Data for the mlh1 strain (AID 171);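 further: 0% = growth of vehicle-treated control cultures of the same strain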; settings: S. cerevisiae mlh1 strain growth inhibition, stronger effect = higher value
Method in brief: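 Steps: expose the defined-mutant yeast strain to compound; expose a parallel culture to vehicle; measure growth; express compound effect as inhibition relative to the vehicle culture.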

[14] = NCI Yeast Anticancer Drug Screen. Data for the sgs1 strain (AID 173);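 further: 0% = growth of vehicle-only control cultures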; settings: S. cerevisiae sgs1 mutant, stronger effect = higher value
Method in brief: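 Treat defined-mutant yeast with compound; measure growth; calculate inhibition relative to vehicle-treated cells.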

[15] = NCI Yeast Anticancer Drug Screen. Data for the mlh1 rad18 strain (AID 175); settings: S. cerevisiae mlh1 rad18 strain growth inhibition, stronger effect = higher value
Method in brief: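 Test agents were incubated with a yeast strain of defined genotype (DNA damage repair defect). Inhibition of growth was derived by comparison with vehicle-exposed cultures.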

[16] = NCI Yeast Anticancer Drug Screen. Data for the rad18 strain (AID 177); settings: S. cerevisiae rad18 mutant growth inhibition, stronger effect = higher value
Method in brief: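 A genetically defined yeast mutant impaired in DNA damage repair was treated with test compounds, then its growth was measured against cultures receiving vehicle alone.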

[17] = at 5.0 µM (retest, dose inferred, filed as 0.5)
[18] = at 50.0 µM (retest, dose inferred, filed as 5.0)

CCN(CC)CCN(C)CCc1ccc(Br)cc1
growth inhibition ([1]; at 1.2 µM): 12% | growth inhibition ([1]; at 3.7 µM): 19% | growth inhibition ([1]; at 11.0 µM): 37% | growth inhibition ([1]; at 33.0 µM): 48% | growth inhibition ([1]; at 100.0 µM): 91% (active) | growth inhibition ([2]; at 1.2 µM): 5% | growth inhibition ([2]; at 3.7 µM): 11% | growth inhibition ([2]; at 11.0 µM): 19% | growth inhibition ([2]; at 33.0 µM): 32% | growth inhibition ([2]; at 100.0 µM): 83% (active) | growth inhibition ([3]; at 1.2 µM): -3% | growth inhibition ([3]; at 3.7 µM): -3% | growth inhibition ([3]; at 11.0 µM): -2% | growth inhibition ([3]; at 33.0 µM): -2% | growth inhibition ([3]; at 100.0 µM): -3% | growth inhibition ([4]; at 1.2 µM): 5% | growth inhibition ([4]; at 3.7 µM): 10% | growth inhibition ([4]; at 11.0 µM): 40% | growth inhibition ([4]; at 33.0 µM): 84% (active) | growth inhibition ([4]; at 100.0 µM): 96% (active) | growth inhibition ([5]; at 1.2 µM): 7% | growth inhibition ([5]; at 3.7 µM): 10% | growth inhibition [5, 17]: -6% | growth inhibition ([5]; at 11.0 µM): 20% | growth inhibition ([5]; at 33.0 µM): 50% | growth inhibition [5, 18]: 11% | growth inhibition ([5]; at 50.0 µM): 31.8% | growth inhibition ([5]; at 100.0 µM): 85% (active) | growth inhibition ([6]; at 1.2 µM): 10% | growth inhibition ([6]; at 3.7 µM): 17% | growth inhibition [6, 17]: 8% | growth inhibition ([6]; at 11.0 µM): 26% | growth inhibition ([6]; at 33.0 µM): 43% | growth inhibition [6, 18]: 26% | growth inhibition ([6]; at 50.0 µM): 33.6% | growth inhibition ([6]; at 100.0 µM): 78% (active) | growth inhibition ([7]; at 1.2 µM): 15% | growth inhibition ([7]; at 3.7 µM): 36% | growth inhibition ([7]; at 11.0 µM): 57% | growth inhibition ([7]; at 33.0 µM): 87% (active) | growth inhibition ([7]; at 100.0 µM): 97% (active) | growth inhibition [8, 17]: 5% | growth inhibition [8, 18]: 41% | growth inhibition ([8]; at 50.0 µM): 68.4% | growth inhibition ([9]; at 1.2 µM): 11% | growth inhibition ([9]; at 3.7 µM): 15% | growth inhibition ([9]; at 11.0 µM): 35% | growth inhibition ([9]; at 33.0 µM): 64% | growth inhibition ([9]; at 100.0 µM): 89% (active) | growth inhibition [10, 17]: 10% | growth inhibition [10, 18]: 52% | growth inhibition ([10]; at 50.0 µM): 53.4% | growth inhibition ([11]; at 1.2 µM): 10% | growth inhibition ([11]; at 3.7 µM): 16% | growth inhibition [11, 17]: 13% | growth inhibition ([11]; at 11.0 µM): 35% | growth inhibition ([11]; at 33.0 µM): 67% | growth inhibition [11, 18]: 21% | growth inhibition ([11]; at 50.0 µM): 53.5% | growth inhibition ([11]; at 100.0 µM): 84% (active) | growth inhibition ([12]; at 1.2 µM): 6% | growth inhibition ([12]; at 3.7 µM): 11% | growth inhibition ([12]; at 11.0 µM): 33% | growth inhibition ([12]; at 33.0 µM): 68% | growth inhibition ([12]; at 100.0 µM): 94% (active) | growth inhibition ([13]; at 1.2 µM): 7% | growth inhibition ([13]; at 3.7 µM): 13% | growth inhibition ([13]; at 11.0 µM): 31% | growth inhibition ([13]; at 33.0 µM): 60% | growth inhibition ([13]; at 100.0 µM): 94% (active) | growth inhibition ([14]; at 1.2 µM): 10% | growth inhibition ([14]; at 3.7 µM): 23% | growth inhibition ([14]; at 11.0 µM): 49% | growth inhibition ([14]; at 33.0 µM): 85% (active) | growth inhibition ([14]; at 100.0 µM): 94% (active) | growth inhibition [15, 17]: -29% | growth inhibition [15, 18]: 25% | growth inhibition ([15]; at 50.0 µM): 68.3%

S=c1[nH]c2cc3ccccc3cc2[nH]1
growth inhibition ([1]; at 1.2 µM): -42% | growth inhibition ([1]; at 3.7 µM): -46% | growth inhibition ([1]; at 11.0 µM): -37% | growth inhibition ([1]; at 33.0 µM): -31% | growth inhibition ([1]; at 100.0 µM): -19% | growth inhibition ([2]; at 1.2 µM): -24% | growth inhibition ([2]; at 3.7 µM): -6% | growth inhibition ([2]; at 11.0 µM): 6% | growth inhibition ([2]; at 33.0 µM): 3% | growth inhibition ([2]; at 100.0 µM): 2% | growth inhibition ([3]; at 1.2 µM): -12% | growth inhibition ([3]; at 3.7 µM): 3% | growth inhibition ([3]; at 11.0 µM): -4% | growth inhibition ([3]; at 33.0 µM): 14% | growth inhibition ([3]; at 100.0 µM): 38% | growth inhibition ([4]; at 1.2 µM): -36% | growth inhibition ([4]; at 3.7 µM): -7% | growth inhibition ([4]; at 11.0 µM): -15% | growth inhibition ([4]; at 33.0 µM): 6% | growth inhibition ([4]; at 100.0 µM): 16% | growth inhibition ([5]; at 1.2 µM): -25% | growth inhibition ([5]; at 3.7 µM): -25% | growth inhibition [5, 17]: 5% | growth inhibition ([5]; at 11.0 µM): -11% | growth inhibition ([5]; at 33.0 µM): 3% | growth inhibition [5, 18]: 86% (active) | growth inhibition ([5]; at 50.0 µM): 71.2% (active) | growth inhibition ([5]; at 100.0 µM): 17% | growth inhibition ([6]; at 1.2 µM): -25% | growth inhibition ([6]; at 3.7 µM): -13% | growth inhibition [6, 17]: -3% | growth inhibition ([6]; at 11.0 µM): -8% | growth inhibition ([6]; at 33.0 µM): 1% | growth inhibition [6, 18]: 17% | growth inhibition ([6]; at 50.0 µM): 45.6% | growth inhibition ([6]; at 100.0 µM): 24% | growth inhibition ([7]; at 1.2 µM): -14% | growth inhibition ([7]; at 3.7 µM): -11% | growth inhibition ([7]; at 11.0 µM): -7% | growth inhibition ([7]; at 33.0 µM): -10% | growth inhibition ([7]; at 100.0 µM): 1% | growth inhibition [8, 17]: -5% | growth inhibition [8, 18]: 15% | growth inhibition ([8]; at 50.0 µM): 68.8% | growth inhibition ([9]; at 1.2 µM): -13% | growth inhibition ([9]; at 3.7 µM): -18% | growth inhibition ([9]; at 11.0 µM): -3% | growth inhibition ([9]; at 33.0 µM): -7% | growth inhibition ([9]; at 100.0 µM): 18% | growth inhibition [10, 17]: 34% | growth inhibition [10, 18]: 57% | growth inhibition ([10]; at 50.0 µM): 43.6% | growth inhibition ([11]; at 1.2 µM): -7% | growth inhibition ([11]; at 3.7 µM): 15% | growth inhibition [11, 17]: -4% | growth inhibition ([11]; at 11.0 µM): -9% | growth inhibition ([11]; at 33.0 µM): 7% | growth inhibition [11, 18]: 83% (active) | growth inhibition ([11]; at 50.0 µM): 68.9% | growth inhibition ([11]; at 100.0 µM): 40% | growth inhibition ([12]; at 1.2 µM): -55% | growth inhibition ([12]; at 3.7 µM): -50% | growth inhibition ([12]; at 11.0 µM): -46% | growth inhibition ([12]; at 33.0 µM): -19% | growth inhibition ([12]; at 100.0 µM): -3% | growth inhibition ([13]; at 1.2 µM): -13% | growth inhibition ([13]; at 3.7 µM): -7% | growth inhibition ([13]; at 11.0 µM): -4% | growth inhibition ([13]; at 33.0 µM): 14% | growth inhibition ([13]; at 100.0 µM): 34% | growth inhibition ([14]; at 1.2 µM): -27% | growth inhibition ([14]; at 3.7 µM): -8% | growth inhibition ([14]; at 11.0 µM): -4% | growth inhibition ([14]; at 33.0 µM): 20% | growth inhibition ([14]; at 100.0 µM): 25% | growth inhibition [15, 17]: 9% | growth inhibition [15, 18]: 78% (active) | growth inhibition ([15]; at 50.0 µM): 67.6% | growth inhibition ([16]; at 1.2 µM): -9% | growth inhibition ([16]; at 3.7 µM): 2% | growth inhibition ([16]; at 11.0 µM): 11% | growth inhibition ([16]; at 33.0 µM): 18% | growth inhibition ([16]; at 100.0 µM): 17%
